# Reference: the supplement of paper PMC10681739
# Columns and labels:
# ETS1 [1] = biological target: T1, ETS1 (UniProt P14921); experiment: ETS1 binding intensity (PBM fluorescence), ETS1 alone (arbitrary fluorescence units); higher = stronger binding; conditions: ETS1 concentration 1 nM; RUNX1 concentration 0 nM
# T1 sequence: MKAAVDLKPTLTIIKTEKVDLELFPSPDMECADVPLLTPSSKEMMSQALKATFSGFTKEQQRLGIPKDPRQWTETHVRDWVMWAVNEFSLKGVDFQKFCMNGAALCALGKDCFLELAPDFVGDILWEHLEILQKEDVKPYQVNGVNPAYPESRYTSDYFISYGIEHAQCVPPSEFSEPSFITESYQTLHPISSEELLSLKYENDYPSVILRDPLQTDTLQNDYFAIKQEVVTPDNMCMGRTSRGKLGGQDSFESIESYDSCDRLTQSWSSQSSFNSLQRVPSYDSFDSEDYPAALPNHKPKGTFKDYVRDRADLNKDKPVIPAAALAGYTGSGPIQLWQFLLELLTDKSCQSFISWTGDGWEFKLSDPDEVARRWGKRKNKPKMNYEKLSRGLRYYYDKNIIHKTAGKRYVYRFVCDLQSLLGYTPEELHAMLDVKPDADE
# RUNX1 [2] = biological target: RUNX1 (UniProt Q01196); experiment: RUNX1 binding intensity (PBM fluorescence), RUNX1 alone (arbitrary fluorescence units); higher = stronger binding; conditions: RUNX1 concentration 2 nM; ETS1 concentration 0 nM
# Protocol: (§1)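 Cooperative gcPBM on 36-bp genomic probes with neighbouring ETS1 and RUNX1 sites. Recombinant human RUNX1 (2 nM) was incubated alone or with ETS1 (25 nM) and detected with anti-RUNX1 antibody plus Alexa488 secondary. Values are medians over 4 replicate spots; the RUNX1+ETS1 data were normalised to the RUNX1-only data. The probes sit in constant array flanks that are not printed.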
# ETS1 [3] = biological target: T1, ETS1; experiment: ETS1 binding intensity (PBM fluorescence) in presence of RUNX1, normalised to ETS1-only experiment (arbitrary fluorescence units); higher = stronger binding; conditions: ETS1 concentration 1 nM; RUNX1 concentration 25 nM
# RUNX1 [4] = biological target: RUNX1 (UniProt Q01196); experiment: RUNX1 binding intensity (PBM fluorescence) in presence of ETS1, normalised to RUNX1-only experiment (arbitrary fluorescence units); higher = stronger binding; conditions: RUNX1 concentration 2 nM; ETS1 concentration 25 nM
# Protocol: as §1
# 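Throughout, for RUNX1 binding intensity (PBM fluorescence) in presence of ETS1, normalised to RUNX1-only experiment: Full-length recombinant human ETS1 or RUNX1 bound to double-stranded 36-bp genomic probes on microarrays, detected by protein-specific primary antibody and Alexa488 secondary, spot fluorescence as median of four replicate spots.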
# 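Throughout, for RUNX1 binding intensity (PBM fluorescence), RUNX1 alone: Full-length recombinant human RUNX1 bound to double-stranded 36-bp genomic probes on a high-density microarray, scored as Alexa488 fluorescence per spot via anti-RUNX1 antibody, median of four replicate spots.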
# RUNX1, sequence (Q01196 whole entry): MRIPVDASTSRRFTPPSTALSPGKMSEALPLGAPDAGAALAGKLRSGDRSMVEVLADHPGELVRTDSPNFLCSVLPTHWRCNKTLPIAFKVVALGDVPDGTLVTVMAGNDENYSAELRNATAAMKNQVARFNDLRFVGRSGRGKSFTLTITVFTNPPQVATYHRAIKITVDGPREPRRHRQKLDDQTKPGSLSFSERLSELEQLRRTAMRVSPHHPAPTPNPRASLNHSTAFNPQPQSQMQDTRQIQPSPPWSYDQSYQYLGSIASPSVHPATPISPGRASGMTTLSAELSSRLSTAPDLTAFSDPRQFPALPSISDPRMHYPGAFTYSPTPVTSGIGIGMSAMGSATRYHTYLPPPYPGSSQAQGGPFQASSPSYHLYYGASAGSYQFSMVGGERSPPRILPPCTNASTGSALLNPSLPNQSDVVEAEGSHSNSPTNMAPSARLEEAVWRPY
sequence,measurement,setting,value
AAACCCTGAGTAATCGGAAGTGGTTAGGAGTGAGAG,ETS1 binding intensity,ETS1 [1],2190
same,RUNX1 binding intensity,RUNX1 [2],816
same,ETS1 binding intensity,ETS1 [3],6580
same,RUNX1 binding intensity,RUNX1 [4],1310
CAGAAAAGGCAGGAAGTGGTACAAACCACAAAAGGC,ETS1 binding intensity,ETS1 [1],5820
same,RUNX1 binding intensity,RUNX1 [2],1320
same,ETS1 binding intensity,ETS1 [3],49600
same,RUNX1 binding intensity,RUNX1 [4],8000
GAGGACTTCCGGGTGGGTGTGATATCTGCGGGCCCG,ETS1 binding intensity,ETS1 [1],848
same,RUNX1 binding intensity,RUNX1 [2],760
same,ETS1 binding intensity,ETS1 [3],677
same,RUNX1 binding intensity,RUNX1 [4],1940
CTACCGGAAATGCAGCACCACGTAAAATGCGGTCGG,ETS1 binding intensity,ETS1 [1],3650
same,RUNX1 binding intensity,RUNX1 [2],912
same,ETS1 binding intensity,ETS1 [3],15800
same,RUNX1 binding intensity,RUNX1 [4],2050
CTCACCCCTGGAGGATGTGGGTTTCCAGGCTGACAG,ETS1 binding intensity,ETS1 [1],836
same,RUNX1 binding intensity,RUNX1 [2],849
same,ETS1 binding intensity,ETS1 [3],2130
same,RUNX1 binding intensity,RUNX1 [4],1190
CCTGCCTGACCGGAAGTGCCCGCAACCCCACCGACC,ETS1 binding intensity,ETS1 [1],20600
same,RUNX1 binding intensity,RUNX1 [2],1180
same,ETS1 binding intensity,ETS1 [3],32600
same,RUNX1 binding intensity,RUNX1 [4],2870
TGCAGTCGTGAAAAAGGAAGTGGTTAAAGTGGATAC,ETS1 binding intensity,ETS1 [1],2880
same,RUNX1 binding intensity,RUNX1 [2],836
same,ETS1 binding intensity,ETS1 [3],9240
same,RUNX1 binding intensity,RUNX1 [4],1520
ACGCGCTCCCTCACTTCCTGCGGCTTTTGGTCCCTC,ETS1 binding intensity,ETS1 [1],1310
same,RUNX1 binding intensity,RUNX1 [2],1880
same,ETS1 binding intensity,ETS1 [3],1500
same,RUNX1 binding intensity,RUNX1 [4],2800
CCCTACTCAGGAGGATGTGGTTGGAGAACCCGCTGA,ETS1 binding intensity,ETS1 [1],815
same,RUNX1 binding intensity,RUNX1 [2],755
same,ETS1 binding intensity,ETS1 [3],2260
same,RUNX1 binding intensity,RUNX1 [4],1300
CAGAGGACAGGATGCCAACCCCAAAACCGCAGCGAC,ETS1 binding intensity,ETS1 [1],733
same,RUNX1 binding intensity,RUNX1 [2],4020
same,ETS1 binding intensity,ETS1 [3],6200
same,RUNX1 binding intensity,RUNX1 [4],9280
TCCAAGGCGGAAAAAACCCGCCCTAAACCGCACCCC,ETS1 binding intensity,ETS1 [1],464
same,RUNX1 binding intensity,RUNX1 [2],1470
same,ETS1 binding intensity,ETS1 [3],1040
same,RUNX1 binding intensity,RUNX1 [4],1460
AGTCTCGTTTCCTGTGCGCTGTGGCCACCTGGCAGC,ETS1 binding intensity,ETS1 [1],1110
same,RUNX1 binding intensity,RUNX1 [2],716
same,ETS1 binding intensity,ETS1 [3],1050
same,RUNX1 binding intensity,RUNX1 [4],1790
CCGCTTCCGGCCTTCGCCCGGCTTACCCGCGTCGCA,ETS1 binding intensity,ETS1 [1],1490
same,RUNX1 binding intensity,RUNX1 [2],1070
same,ETS1 binding intensity,ETS1 [3],1740
same,RUNX1 binding intensity,RUNX1 [4],2920
CTCTTTCACAAAGGAAATGGAAACCACAAAGAGGAC,ETS1 binding intensity,ETS1 [1],2140
same,RUNX1 binding intensity,RUNX1 [2],1820
same,ETS1 binding intensity,ETS1 [3],14700
same,RUNX1 binding intensity,RUNX1 [4],3930
GTCTTAGGTCGGAAGTCTGTGGTCCCTGTTCACATG,ETS1 binding intensity,ETS1 [1],796
same,RUNX1 binding intensity,RUNX1 [2],835
same,ETS1 binding intensity,ETS1 [3],910
same,RUNX1 binding intensity,RUNX1 [4],953
GTGTTTCCTCTTTGTTTTGGGGCTGTGGTTGCCACA,ETS1 binding intensity,ETS1 [1],414
same,RUNX1 binding intensity,RUNX1 [2],1330
same,ETS1 binding intensity,ETS1 [3],600
same,RUNX1 binding intensity,RUNX1 [4],3180
TGCCACCTGCTTCCTGCCTGTGTAGCCACAAGGGAC,ETS1 binding intensity,ETS1 [1],783
same,RUNX1 binding intensity,RUNX1 [2],910
same,ETS1 binding intensity,ETS1 [3],960
same,RUNX1 binding intensity,RUNX1 [4],1600
ACAGGCTGTCTGCTTCCGTCAGCGGTTATTCCCTTG,ETS1 binding intensity,ETS1 [1],523
same,RUNX1 binding intensity,RUNX1 [2],882
same,ETS1 binding intensity,ETS1 [3],602
same,RUNX1 binding intensity,RUNX1 [4],1340
GGACACAGGCTTCCGCGTTACCGACACCGCGTGGGG,ETS1 binding intensity,ETS1 [1],451
same,RUNX1 binding intensity,RUNX1 [2],837
same,ETS1 binding intensity,ETS1 [3],311
same,RUNX1 binding intensity,RUNX1 [4],934
TGCAGCTATGGCCGGAAGCCTGTGGGTGTGGGAGGA,ETS1 binding intensity,ETS1 [1],4180
same,RUNX1 binding intensity,RUNX1 [2],726
same,ETS1 binding intensity,ETS1 [3],4580
same,RUNX1 binding intensity,RUNX1 [4],906
GTGAGCCTGTAAAGGAAATTGAGGTTATGTGGCTCA,ETS1 binding intensity,ETS1 [1],981
same,RUNX1 binding intensity,RUNX1 [2],694
same,ETS1 binding intensity,ETS1 [3],1770
same,RUNX1 binding intensity,RUNX1 [4],864
CGCCGGCTCCCGGATGTTGTGGGGATCAGCGCCCGC,ETS1 binding intensity,ETS1 [1],3270
same,RUNX1 binding intensity,RUNX1 [2],771
same,ETS1 binding intensity,ETS1 [3],3760
same,RUNX1 binding intensity,RUNX1 [4],1260
TCCCCTCTCCCCATCCGCCCGAGACCACAGCCACTC,ETS1 binding intensity,ETS1 [1],592
same,RUNX1 binding intensity,RUNX1 [2],1340
same,ETS1 binding intensity,ETS1 [3],495
same,RUNX1 binding intensity,RUNX1 [4],1570
TGCTCAAATGCAGGATGTGGTCTGAGAGTTTCTCCT,ETS1 binding intensity,ETS1 [1],1910
same,RUNX1 binding intensity,RUNX1 [2],693
same,ETS1 binding intensity,ETS1 [3],6550
same,RUNX1 binding intensity,RUNX1 [4],1680
ATGTCCCCAGGAGGATGTGGTGTGTCCACAGGAGGA,ETS1 binding intensity,ETS1 [1],759
same,RUNX1 binding intensity,RUNX1 [2],742
same,ETS1 binding intensity,ETS1 [3],1650
same,RUNX1 binding intensity,RUNX1 [4],875
AGTAGGATGGGAGGAAGTGGTTTGTAAGAGGAGGAC,ETS1 binding intensity,ETS1 [1],1780
same,RUNX1 binding intensity,RUNX1 [2],769
same,ETS1 binding intensity,ETS1 [3],2740
same,RUNX1 binding intensity,RUNX1 [4],1480
GAAAGGGTTCATCCAGGAAACCACAACCCAGTGCCG,ETS1 binding intensity,ETS1 [1],808
same,RUNX1 binding intensity,RUNX1 [2],1440
same,ETS1 binding intensity,ETS1 [3],1820
same,RUNX1 binding intensity,RUNX1 [4],2110
TGGCGCTTCCTGTCGCTACCGCTGCGGCCCAGGGCC,ETS1 binding intensity,ETS1 [1],819
same,RUNX1 binding intensity,RUNX1 [2],755
same,ETS1 binding intensity,ETS1 [3],763
same,RUNX1 binding intensity,RUNX1 [4],1860
CCCGGGGGCAGGAAATGTCGCCTTACCCACAGCCTT,ETS1 binding intensity,ETS1 [1],2470
same,RUNX1 binding intensity,RUNX1 [2],873
same,ETS1 binding intensity,ETS1 [3],5930
same,RUNX1 binding intensity,RUNX1 [4],1210
CCGCGAGCCGTCACTTCCTGTGGGCTGGGCCGAGCC,ETS1 binding intensity,ETS1 [1],1910
same,RUNX1 binding intensity,RUNX1 [2],924
same,ETS1 binding intensity,ETS1 [3],2470
same,RUNX1 binding intensity,RUNX1 [4],1940
ACAAAACAAACACATCCCCCAAACCGCCAAACTACA,ETS1 binding intensity,ETS1 [1],606
same,RUNX1 binding intensity,RUNX1 [2],1310
same,ETS1 binding intensity,ETS1 [3],627
same,RUNX1 binding intensity,RUNX1 [4],1300
AGATCAACTTCCACATCCGGTGGTAACAGGGCCCTA,ETS1 binding intensity,ETS1 [1],5380
same,RUNX1 binding intensity,RUNX1 [2],835
same,ETS1 binding intensity,ETS1 [3],5560
same,RUNX1 binding intensity,RUNX1 [4],2970
GCGAAAAACGCGGAAATGCGGTGGCGGCGGCCCGCT,ETS1 binding intensity,ETS1 [1],885
same,RUNX1 binding intensity,RUNX1 [2],721
same,ETS1 binding intensity,ETS1 [3],1190
same,RUNX1 binding intensity,RUNX1 [4],1210
GGGGCTGTGCTTCCGGCTGTTTGTGCGGTTTTGTGC,ETS1 binding intensity,ETS1 [1],1650
same,RUNX1 binding intensity,RUNX1 [2],1520
same,ETS1 binding intensity,ETS1 [3],6750
same,RUNX1 binding intensity,RUNX1 [4],4340
CAACTTCCGGGGCCGGTTGCCTGGCAACCGCAGGAG,ETS1 binding intensity,ETS1 [1],812
same,RUNX1 binding intensity,RUNX1 [2],965
same,ETS1 binding intensity,ETS1 [3],3940
same,RUNX1 binding intensity,RUNX1 [4],3790
TATCAATAAGGAAGTACAATCACCAAACCACAAGCC,ETS1 binding intensity,ETS1 [1],619
same,RUNX1 binding intensity,RUNX1 [2],1170
same,ETS1 binding intensity,ETS1 [3],2700
same,RUNX1 binding intensity,RUNX1 [4],1140
TCCCGGCGTTCTTCCGCTGGCTCAGCCGCAAGTACC,ETS1 binding intensity,ETS1 [1],573
same,RUNX1 binding intensity,RUNX1 [2],818
same,ETS1 binding intensity,ETS1 [3],822
same,RUNX1 binding intensity,RUNX1 [4],1170
AGCAACAGGAAAGAACAGCCTGACCACAGCAGCCAC,ETS1 binding intensity,ETS1 [1],393
same,RUNX1 binding intensity,RUNX1 [2],948
same,ETS1 binding intensity,ETS1 [3],727
same,RUNX1 binding intensity,RUNX1 [4],1050
GTCTGCTTAAAAACAGGAAACCACATATCTCCACCC,ETS1 binding intensity,ETS1 [1],3670
same,RUNX1 binding intensity,RUNX1 [2],1600
same,ETS1 binding intensity,ETS1 [3],10700
same,RUNX1 binding intensity,RUNX1 [4],1990
